Compounds without any hit were thinned out: in the full panel of roughly 83,000, 20% have a hit.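 Values shown are percent growth following 48 h exposure of cells in 96-well plates to a single concentration of compound; below 10 was considered active.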 A number with no mark means an inactive call. Calls of active or inactive are those of the source.

Consider eight molecules from PubChem BioAssay (NCI).

Among the test systems are HCT-15 colon; HT29 colon; SNB-75 CNS; SNB-19 CNS; U251 CNS; PC-3 prostate; SK-MEL-5 melanoma; UACC-62 melanoma; LOX IMVI melanoma; SK-MEL-28 melanoma; SK-MEL-2 melanoma; EKVX NSCLC; SN12C renal; UO-31 renal; TK-10 renal; ACHN renal; CAKI-1 renal; A498 renal; CCRF-CEM leukemia; MOLT-4 leukemia.
Holding throughout (experiment): NCI-60 one-dose screen, 48 h (100 = growth as untreated, 0 = no growth, -100 = all killed)
Common to all, as to conditions: 10 µM unless noted

`O=C(COc1ccc(/C=C2\C(=O)Nc3cc(Cl)ccc32)cc1)Nc1ccc(Cl)cc1`: the growth in the experiment on HCT-15 colon is 42.5%; in the experiment with HT29 colon, 74.6%; in the experiment on SNB-75 CNS, 78.9%; in the experiment with SNB-19 CNS, 82.1%; with U251 CNS, 85.2%; with PC-3 prostate, 54.5%. In addition, the growth is 72.8% in the experiment with SK-MEL-5 melanoma; 24.6% with UACC-62 melanoma; 44.8% with LOX IMVI melanoma; 78.7% with SK-MEL-28 melanoma; 95.6% with SK-MEL-2 melanoma; 78.2% in the experiment on EKVX NSCLC. For the same molecule, the growth in the experiment with SN12C renal was 78.9%; in the experiment on UO-31 renal, 46.5%; with TK-10 renal, 127%; in the experiment on ACHN renal it was 57.8%; in the experiment on CAKI-1 renal it was 55.4%; with A498 renal, 102%. Further, the growth was 48.9% in the experiment on CCRF-CEM leukemia and 50.1% in the experiment on MOLT-4 leukemia.
On to `C#CCOc1cccc(-c2nc(N)nc(Nc3ccccc3SSc3ccccc3Nc3nc(N)nc(-c4cccc(OCC#C)c4)n3)n2)c1`, for which the growth in the experiment on HCT-15 colon was 28.6%; in the experiment with HT29 colon it was 96.9%; with SNB-75 CNS, 27.7%; in the experiment on SNB-19 CNS, -9.77% (active); in the experiment on U251 CNS, -48.9% (active); in the experiment with PC-3 prostate, 7.33% (active). The growth with SK-MEL-5 melanoma was 57.3%; in the experiment with UACC-62 melanoma, 63.9%; in the experiment on LOX IMVI melanoma, -52.8% (active); in the experiment on SK-MEL-28 melanoma, 88.9%; in the experiment on SK-MEL-2 melanoma, 96.3%; in the experiment with EKVX NSCLC, 37.3%. Also, the growth in the experiment on SN12C renal was 1.17% (active); in the experiment with UO-31 renal it was -78.6% (active); with TK-10 renal, 134%; with ACHN renal it was -76.4% (active); with CAKI-1 renal, 29.1%; with A498 renal, 73%. Besides, the growth in the experiment on CCRF-CEM leukemia was 30.6%; in the experiment on MOLT-4 leukemia, 44%.
For the molecule `COc1cc(OC)cc(-c2cc(-c3c[nH]c4ccccc34)nc(-c3c[nH]c4ccccc34)c2C#N)c1`, the growth is 102% in the experiment with HCT-15 colon; 108% with HT29 colon; 87.6% in the experiment on SNB-75 CNS; 96.6% in the experiment with SNB-19 CNS; 100% in the experiment with U251 CNS; 93.6% in the experiment with PC-3 prostate. For the same molecule, the growth in the experiment on SK-MEL-5 melanoma was 98.5%; with UACC-62 melanoma, 93.6%; in the experiment with LOX IMVI melanoma, 82.7%; in the experiment on SK-MEL-28 melanoma, 101%; in the experiment on SK-MEL-2 melanoma it was 88.4%; in the experiment with EKVX NSCLC it was 91.5%. For the same molecule, the growth in the experiment with SN12C renal is 95.1%; in the experiment with UO-31 renal, 71.3%; in the experiment with TK-10 renal, 124%; in the experiment with ACHN renal it was 97.2%; with CAKI-1 renal, 91%; with A498 renal, 96.7%. Further, the values for the growth in the experiment with CCRF-CEM leukemia and with MOLT-4 leukemia were 97.2% and 98.6%, respectively.
Consider `Cc1csc(/N=C(N)/N=C(\N)c2cccs2)n1`, for which the growth in the experiment on HCT-15 colon was 100%; with HT29 colon, 116%; with SNB-75 CNS it was 94.3%; in the experiment with SNB-19 CNS, 103%; with U251 CNS, 97%; with PC-3 prostate, 92.3%. For the same molecule, the growth is 99.5% in the experiment with SK-MEL-5 melanoma; 94.7% in the experiment with UACC-62 melanoma; 104% in the experiment with LOX IMVI melanoma; 117% in the experiment with SK-MEL-28 melanoma; 106% in the experiment on SK-MEL-2 melanoma; 94.2% in the experiment on EKVX NSCLC. In addition, the growth in the experiment with SN12C renal was 110%; in the experiment on UO-31 renal, 81.5%; with TK-10 renal, 174%; in the experiment with ACHN renal it was 107%; in the experiment with CAKI-1 renal it was 85.1%; with A498 renal, 120%. Besides, the growth with CCRF-CEM leukemia was 110%; with MOLT-4 leukemia, 106%.
Take `O=C(/C=C/c1ccc(Cl)c(Cl)c1)Nc1ncc(Cc2ccc(Cl)c(Cl)c2)s1`: the growth in the experiment on HCT-15 colon was 29%; in the experiment with HT29 colon, 36.2%; with SNB-75 CNS it was 95.5%; in the experiment on SNB-19 CNS it was 74%; in the experiment with U251 CNS, 58.2%; in the experiment with PC-3 prostate, 45.3%. Besides, the growth with SK-MEL-5 melanoma is 51.4%; in the experiment on UACC-62 melanoma, 10.3%; in the experiment on LOX IMVI melanoma, 23.3%; in the experiment on SK-MEL-28 melanoma, 48.5%; in the experiment on SK-MEL-2 melanoma, 79.2%; with EKVX NSCLC it was 69.8%. Also, the growth in the experiment on SN12C renal is 83.7%; in the experiment with UO-31 renal, 63.5%; with TK-10 renal it was 95.8%; in the experiment with ACHN renal, 42.6%; in the experiment on CAKI-1 renal, 53.9%; in the experiment with A498 renal, 99.8%. The growth in the experiment on CCRF-CEM leukemia is 71.3%; in the experiment on MOLT-4 leukemia, 54.8%.
Regarding `CCCN1C=C/C(=C\C(=O)n2ccc3ccccc32)c2ccccc21`, the growth in the experiment with HCT-15 colon is 80.3%; in the experiment on HT29 colon it was 74.7%; in the experiment with SNB-75 CNS, 90.8%; in the experiment on SNB-19 CNS, 94.5%; with U251 CNS, 90.3%; in the experiment on PC-3 prostate, 73.7%. In addition, the growth was 82.1% in the experiment on SK-MEL-5 melanoma; 68.9% with UACC-62 melanoma; 78.7% with LOX IMVI melanoma; 90.6% with SK-MEL-28 melanoma; 105% in the experiment on SK-MEL-2 melanoma; 56.5% in the experiment with EKVX NSCLC. Moreover, the growth in the experiment on SN12C renal was 84.1%; with UO-31 renal it was 53%; in the experiment on TK-10 renal it was 105%; in the experiment with ACHN renal it was 82.8%; in the experiment on CAKI-1 renal, 60.1%; with A498 renal, 92.9%. The growth in the experiment with CCRF-CEM leukemia was 73.3%; in the experiment on MOLT-4 leukemia, 76.5%.
As for `C#CCOc1ccccc1/C=N/Nc1nc(-c2ccc(Cl)cc2)cs1`, the growth was 104% in the experiment on HCT-15 colon; 106% with HT29 colon; 92.5% in the experiment with SNB-75 CNS; 97.9% in the experiment on SNB-19 CNS; 99.2% in the experiment with U251 CNS; 86.5% with PC-3 prostate. The growth with SK-MEL-5 melanoma was 98.3%; in the experiment on UACC-62 melanoma, 85.7%; with LOX IMVI melanoma it was 95.1%; with SK-MEL-28 melanoma it was 98.1%; in the experiment with SK-MEL-2 melanoma, 102%; with EKVX NSCLC, 77.5%. Besides, the growth in the experiment on SN12C renal was 93.8%; in the experiment on UO-31 renal, 75.9%; in the experiment on TK-10 renal it was 145%; in the experiment on ACHN renal, 95.3%; in the experiment with CAKI-1 renal it was 92%; in the experiment with A498 renal it was 81.4%. For the same molecule, the growth in the experiment with CCRF-CEM leukemia is 96.6%; in the experiment with MOLT-4 leukemia, 90.8%.
Turning to `O=C1[C@@H]2Cc3c([nH]c4ccccc34)[C@@H](c3ccc(Cl)cc3)N2C(=O)CN1C1CCN(Cc2c(F)cccc2F)CC1`, the growth was 24.3% in the experiment with HCT-15 colon; -10.2% (active) in the experiment with HT29 colon; 25.9% with SNB-75 CNS; 47.8% in the experiment on SNB-19 CNS; 38% in the experiment with U251 CNS; 13.8% in the experiment with PC-3 prostate. The growth in the experiment with SK-MEL-5 melanoma is 48.8%; in the experiment on UACC-62 melanoma, 40.7%; with LOX IMVI melanoma, 21.3%; in the experiment with SK-MEL-28 melanoma, 64.8%; with SK-MEL-2 melanoma it was 67.6%; with EKVX NSCLC, 40.1%. The growth in the experiment on SN12C renal was 38.5%; with UO-31 renal it was 24.2%; in the experiment with TK-10 renal it was 52.5%; in the experiment with ACHN renal it was 28%; with CAKI-1 renal, 24.6%; in the experiment on A498 renal, 60%. For the same molecule, the growth was 19.8% with CCRF-CEM leukemia and 8.27% (active) in the experiment with MOLT-4 leukemia.
